Out of some 5,500 compounds screened, about 2,000 (36%) were called active. Another 18% or so got no clear call; they are omitted. No stated cut-off is given here; in the data, active means normalized growth mostly below about 0.91 (no sharp cut-off); inconclusive means no clear call, values can overlap the other calls; inactive means mostly above about 0.92. The list shows a part of the results.
Test: chemical genetic growth profiling, strain panel (AID 1159580);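 further: tested at 20 µM; growth read once vehicle control cultures reached saturation at 30 °C; 1 = growth at the plate median or of vehicle wells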
Details: S. cerevisiae deletion strains, growth OD
[1] = locus YAR019C, strain CDC15, stronger effect = lower value
[2] = locus YBL105C, strain PKC1, stronger effect = lower value
[3] = locus YBR135W, strain CKS1, stronger effect = lower value
[4] = locus YBR136W, strain MEC1, stronger effect = lower value
[5] = locus YBR160W, strain CDC28, stronger effect = lower value
[6] = locus YDL017W, strain CDC7, stronger effect = lower value
[7] = locus YDL028C, strain MPS1, stronger effect = lower value
[8] = locus YDL101C, strain DUN1, stronger effect = lower value
[9] = locus YDL108W, strain KIN28, stronger effect = lower value
[10] = locus YDL132W, strain cdc53, stronger effect = lower value
[11] = locus YDL214C, strain PRR2, stronger effect = lower value
[12] = locus YDR052C, strain DBF4, stronger effect = lower value
[13] = locus YDR054C, strain cdc34, stronger effect = lower value
[14] = locus YDR226W, strain ADK1, stronger effect = lower value
[15] = locus YDR477W, strain SNF1, stronger effect = lower value
[16] = locus YER123W, strain YCK3, stronger effect = lower value
[17] = locus YER133W, strain GLC7, stronger effect = lower value
[18] = locus YFL009W, strain cdc4, stronger effect = lower value
[19] = locus YFL029C, strain CAK1, stronger effect = lower value
[20] = locus YFR003C, strain YPI1, stronger effect = lower value
[21] = locus YFR019W, strain FAB1, stronger effect = lower value
[22] = locus YFR028C, strain CDC14, stronger effect = lower value
[23] = locus YGR040W, strain KSS1, stronger effect = lower value
[24] = locus YGR052W, strain FMP48, stronger effect = lower value
[25] = locus YGR092W, strain DBF2, stronger effect = lower value
[26] = locus YHR030C, strain SLT2, stronger effect = lower value
[27] = locus YHR079C, strain IRE1, stronger effect = lower value
[28] = locus YHR082C, strain KSP1, stronger effect = lower value
[29] = locus YHR205W, strain SCH9, stronger effect = lower value
[30] = locus YIL147C, strain SLN1, stronger effect = lower value
[31] = locus YJL095W, strain BCK1, stronger effect = lower value
[32] = locus YJL128C, strain PBS2, stronger effect = lower value
[33] = locus YJL157C, strain FAR1, stronger effect = lower value
[34] = locus YJR016C, strain ILV3, stronger effect = lower value
[35] = locus YJR066W, strain TOR1 (second series), stronger effect = lower value
[36] = locus YJR066W, strain TOR1, stronger effect = lower value
[37] = locus YKL048C, strain ELM1, stronger effect = lower value
[38] = locus YKL067W, strain YNK1, stronger effect = lower value
[39] = locus YKL101W, strain HSL1, stronger effect = lower value
[40] = locus YKL193C, strain SDS22, stronger effect = lower value
[41] = locus YKL203C, strain TOR2, stronger effect = lower value
[42] = locus YLR113W, strain HOG1, stronger effect = lower value
[43] = locus YLR133W, strain CKI1, stronger effect = lower value
[44] = locus YLR403W, strain SFP1, stronger effect = lower value
[45] = locus YML070W, strain DAK1, stronger effect = lower value
[46] = locus YMR001C, strain CDC5, stronger effect = lower value
[47] = locus YMR205C, strain PFK2 (second series), stronger effect = lower value
[48] = locus YMR277W, strain FCP1, stronger effect = lower value
[49] = locus YNL006W, strain LST8, stronger effect = lower value
[50] = locus YNL020C, strain ARK1, stronger effect = lower value
[51] = locus YNL161W, strain CBK1, stronger effect = lower value
[52] = locus YNL183C, strain NPR1, stronger effect = lower value
[53] = locus YNL207W, strain RIO2, stronger effect = lower value
[54] = locus YNL222W, strain SSU72, stronger effect = lower value
[55] = locus YNL307C, strain MCK1 (second series), stronger effect = lower value
[56] = locus YOL078W, strain AVO1, stronger effect = lower value
[57] = locus YOL136C, strain PFK27, stronger effect = lower value
[58] = locus YOR061W, strain CKA2, stronger effect = lower value
[59] = locus YOR119C, strain RIO1, stronger effect = lower value
[60] = locus YOR231W, strain MKK1, stronger effect = lower value
[61] = locus YOR329C, strain SCD5, stronger effect = lower value
[62] = locus YPL031C, strain PHO85, stronger effect = lower value
[63] = locus YPL153C, strain RAD53, stronger effect = lower value
[64] = locus YPL204W, strain HRR25, stronger effect = lower value
[65] = locus YPL209C, strain IPL1, stronger effect = lower value
[66] = locus YPL256C, strain CLN2, stronger effect = lower value
[67] = locus YPR025C, strain CCL1, stronger effect = lower value
[68] = locus YPR106W, strain ISR1, stronger effect = lower value
[69] = locus YPR111W, strain DBF20, stronger effect = lower value
[70] = strain NNK1, stronger effect = lower value
[71] = strain TSCII, stronger effect = lower value

Measured: normalized growth

O=C(NNc1ccccc1)c1cc(-c2ccc(Cl)cc2)oc1C(F)(F)F
inactive: [1] 0.947 | [2] 0.952 | [3] 0.934 | [4] 0.952 | [5] 0.942 | [6] 0.949 | [7] 0.957 | [8] 0.973 | [9] 0.95 | [10] 0.953 | [11] 0.714 | [12] 0.956 | [13] 0.94 | [14] 0.951 | [18] 0.958 | [19] 0.943 | [20] 0.958 | [21] 0.779 | [22] 0.942 | [27] 0.541 | [29] 0.624 | [30] 0.96 | [32] 0.975 | [33] 0.75 | [34] 0.95 | [35] 0.66 | [40] 0.954 | [46] 0.942 | [48] 0.953 | [49] 0.96 | [51] 0.944 | [52] 0.697 | [53] 0.959 | [54] 0.931 | [56] 0.952 | [57] 0.727 | [58] 0.795 | [61] 0.957 | [65] 0.926 | [67] 0.951 | [68] 0.933 | [69] 0.931 | [70] 0.939 | [71] 0.95
active: [15] 0.615 | [16] 0.522 | [17] 0.629 | [23] 0.622 | [24] 0.38 | [25] 0.434 | [26] 0.289 | [28] 0.5 | [31] 0.293 | [36] 0.456 | [37] 0.762 | [38] 0.686 | [39] 0.521 | [41] 0.636 | [42] 0.234 | [43] 0.678 | [44] 0.653 | [45] 0.465 | [47] 0.667 | [50] 0.683 | [55] 0.549 | [59] 0.684 | [60] 0.46 | [62] 0.443 | [63] 0.339 | [64] 0.58 | [66] 0.492

O=C(Nc1ccncc1)c1cc(-c2ccccc2)oc1C(F)(F)F
active: [42] 0.843
inactive: [1] 0.99 | [2] 0.985 | [3] 0.991 | [4] 0.988 | [5] 0.983 | [6] 0.991 | [7] 0.993 | [8] 0.992 | [9] 0.991 | [10] 0.979 | [11] 0.953 | [12] 0.989 | [13] 0.981 | [14] 0.989 | [15] 0.973 | [16] 0.946 | [17] 0.976 | [18] 0.99 | [19] 0.984 | [20] 0.99 | [21] 0.993 | [22] 0.984 | [23] 0.962 | [24] 1 | [25] 0.949 | [26] 1 | [27] 0.941 | [28] 1.01 | [29] 0.998 | [30] 0.994 | [31] 0.991 | [32] 0.958 | [33] 0.952 | [34] 0.988 | [35] 0.937 | [36] 1.03 | [37] 0.976 | [38] 0.968 | [39] 0.977 | [40] 0.988 | [41] 1.04 | [43] 0.975 | [44] 0.987 | [45] 0.951 | [46] 0.996 | [47] 0.973 | [48] 0.993 | [49] 0.992 | [50] 0.985 | [51] 0.982 | [52] 0.965 | [53] 0.98 | [54] 0.977 | [55] 0.976 | [56] 0.988 | [57] 0.953 | [58] 0.991 | [59] 1.03 | [60] 0.908 | [61] 0.998 | [62] 0.964 | [63] 0.959 | [64] 0.953 | [65] 0.976 | [66] 0.868 | [67] 0.99 | [68] 0.979 | [69] 0.98 | [70] 0.993 | [71] 0.989
